For eight compounds, outcome and AC50 results are on record in PubChem BioAssay (EPA / NIEHS).

A short description of experiment [1]: VALA_MIGHUV2_Bcatenin: VALA Sciences human Umbilical Vein Endothelial Cell Migration (MIGHUV) Assay, Nuclear Translocation of beta-Catenin after Recovery (AID 2284315). In short, it runs like this:
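Nuclear beta-catenin imaged by immunofluorescence with Hoechst counterstain in fixed HUVEC, 24 h after scratch wounding and chemical addition. Six-point concentration-response in triplicate; activity scored as signal increase over 0.1% DMSO vehicle.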

Experiment [2] can be described thus: VALA_MIGHUV2_WoundArea: VALA Sciences human Umbilical Vein Endothelial Cell Migration (MIGHUV) Assay, Area of Scratch Wound after Recovery (AID 2284316). An outline of the steps:
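Wound-area endpoint read by fluorescence imaging of Hoechst-stained nuclei after a 24 h recovery period following scratch of HUVEC monolayers (9000 cells/well). Chemicals dosed within 30 min post-scratch, triplicate 6-point series, 0.1% DMSO vehicle; Cytochalasin D positive control.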

Experiment [3] in a line: VALA_MIGHUV1_ScratchOnly_WoundArea: VALA Sciences human Umbilical Vein Endothelial Cell Migration (MIGHUV) Assay, Area of Scratch Wound Inhibited Recovery (AID 2284336). An outline of the steps:
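Wound area remaining after 24 h recovery imaged by Hoechst nuclear fluorescence in scratched HUVEC cultures, chemicals added within 30 min of scratching across a 6-point series. Gain of signal fitted against 0.1% DMSO; cytochalasin D positive control.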

Experiment [4] in a line: VALA_TUBHUV_Agonist_TubuleLength: VALA Sciences human Umbilical Vein Endothelial Tubule Formation (TUBHUV) Agonism Assay (AID 2284337). An outline of the steps:
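Tubule length quantified by CD31 immunofluorescence imaging after fixation. HUVEC-HDF co-cultures (1:3) pre-grown 3 days with 10 ng/ml VEGF, then dosed 3 days in VEGF medium; 0.1 % DMSO vehicle baseline.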

A short description of experiment [5]: VALA_TUBIPS_Agonist_CellCount: Viability Assessment in the VALA Sciences human iPS-derived Endothelial Tubule Formation (TUBIPS) Agonism Assay (AID 2284338). The procedure: VALA_TUBIPS_Agonist is a cell-based, multiplexed assay that uses human iPS-derived endothelial cells (iPSC). Measurements were taken 72 hours after chemical dosing in a 96-well plate.VALA_TUBIPS_Agonist_CellCount is the one of two assay components measured from the VALA_TUBIPS_Agonist assay. It is designed to make measurements of viability, a form of viability reporter, as detected with fluorescence intensity signals by HCS Fluorescent Imaging technology. Data from the assay component VALA_TUBIPS_Agonist_CellCount was analyzed at the endpoint, VALA_TUBIPS_Agonist_CellCount, in the positive analysis fitting direction relative to DMSO as the negative control and baseline of activity. Using a type of viability reporter, loss-of-signal activity can be used to understand viability. To generalize the intended target to other relatable targets, this assay endpoint is annotated to the cell cycle intended target family, where the subfamily is cell count.
This HUVEC-HDF assay was designed to detect chemical suppression of tubulogenesis, i.e. antagonism. To measure tubulogenesis antagonism, HUVEC cells were co-cultured with HDF cells at a 1:3 ratio for 3-days in 10 ng/ml VEGF (i.e., favorable conditions with growth factors), then changed to assay medium containing 10 ng/ml VEGF and ToxCast compounds for an additional 3-day period. […]

The subject of experiment [6] is IYD (gene 389434). Briefly: CCTE_GLTED_hIYD: CCTE's human Iodotyrosine Deiodinase (xIYD) Inhibition Assay, Great Lakes Toxicology and Ecology Division (GLTED) Lab (AID 2284317).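 Note: cell-free human IYD enzyme made in baculovirus insect cells; iodide freed from monoiodotyrosine measured by cerium arsenite color change at 420 nm.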 An outline of the steps:
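Cell-free; baculovirus/insect-cell hIYD + MIT substrate + chemical, 3 h. Dowex column cleanup, then Ce4+/As3+ Sandell-Kolthoff read at A420 nm. Triplicate plates; normalized to 3-nitro-L-tyrosine (positive) and DMSO/NaOH (solvent).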

Experiment [7] is described as follows: CCTE_Deisenroth_5AR_NBTE_donor: CCTE's 5alpha-reductase NanoBRET Target Engagement Assay […], Deisenroth Lab (AID 2284319; active = hit-call score of the fitted dose curve at least 0.9, where 1 is the maximum; inactive = score below 0.9). The conditions noted are these: actives raise or lower the signal. In short, it runs like this: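 SRD5A2-NanoLuc, HEK293T, 20 h expression. Chemical 10 nM - 29.9 uM, 8 conc, duplicate; 3 h preincubation + 2 h testosterone tracer. Nano-Glo substrate plus extracellular NanoLuc inhibitor; donor lum 460 nm. DMSO baseline, bidirectional fit.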
Background: BRET reads energy transfer from a luciferase to a nearby fluorophore.

Experiment [8] can be described thus: CCTE_Deisenroth_5AR_NBTE_acceptor: CCTE's 5alpha-reductase NanoBRET Target Engagement Assay - Autofluorescence Screen, Deisenroth Lab (AID 2284321; active = hit-call score of the fitted dose curve at least 0.9, where 1 is the maximum; inactive = score below 0.9;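 note: compound fluorescence in the acceptor channel under 460 nm excitation flags autofluorescence artifacts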). The conditions noted are these: actives raise or lower the signal. An outline of the steps:
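Acceptor-channel fluorescence flags artifacts, with excitation fixed at 460 nm. Nominal 100 uM chemical samples were read in triplicate runs, and signal changes were fitted in both directions relative to DMSO.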

The test system of experiment [9] is SRD5A2 (gene 6716). Briefly: CCTE_Deisenroth_5AR_NBTE_ratio: CCTE's 5alpha-reductase NanoBRET Target Engagement Assay - Ratio, Deisenroth Lab (AID 2284322; active = hit-call score of the fitted dose curve at least 0.9, where 1 is the maximum; inactive = score below 0.9). The conditions noted are these: actives raise or lower the signal. In short, it runs like this: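 SRD5A2-NanoLuc HEK293T; cmpd 10 nM-29.9 uM, 3 h preinc + testosterone tracer 2 h; NanoBRET ratio 650/460; bidirectional fit vs DMSO.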

In experiment [10] the test system is SERPINA7 (gene 6906). Briefly: CCTE_GLTED_hTBG: CCTE's human Thyroxine-binding Globulin (TBG) Inhibition Assay, Great Lakes Toxicology and Ecology Division (GLTED) Lab (AID 2284343).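 Note: active chemicals lower fluorescence versus DMSO baseline by displacing probe.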 An outline of the steps:
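Fluorescence (ex 380/em 475) reports ANSA displaced from human TBG after a 2 h incubation with test chemical, without cells. Loss of signal indicates displacement, with DMSO serving as baseline.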

Experiment [11] can be described thus: CCTE_Padilla_ZF_Score.Craniofacial: CCTE's 144 Hour Post-fertilization zebrafish Assay Score for Craniofacial Malformation, Padilla Lab (AID 2284405; active = hit-call score of the fitted dose curve at least 0.9, where 1 is the maximum; inactive = score below 0.9). In short, it runs like this:
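Craniofacial defects were scored at 6 dpf by two blinded observers using stereomicroscopy. Exposure of wild-type embryos began at 6–8 hpf in sealed wells of 10% Hanks' solution at 26C, with chemical removed by rinsing at 5 dpf.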

A short description of experiment [12]: CCTE_Padilla_ZF_Score.Edema: CCTE's 144 Hour Post-fertilization zebrafish Assay Score for Edema Malformation, Padilla Lab (AID 2284406; active = hit-call score of the fitted dose curve at least 0.9, where 1 is the maximum; inactive = score below 0.9). In short, it runs like this: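 Edema scored at 6 dpf by two blinded observers under a stereo microscope, in single outbred wild-type larvae exposed from 6-8 hpf in sealed wells (Hanks', 26C, 14:10 h light) and chemical-free after a 5 dpf rinse.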

A short description of experiment [13]: CCTE_Mundy_HCI_iCellGluta_NOG_NeuriteLength: CCTE's Neurite Outgrowth Assay in iCellGluta cells for Neurite Length, Mundy Lab (AID 2284318). In short, it runs like this:
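Automated high-content imaging of betaIII-tubulin (Alexa Fluor-488) and Hoechst-stained cells gave neurite length, normalized to the DMSO baseline.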

Experiment [14] is described as follows: IUF_NPC1_cytotoxicity_72hr: Cytotoxicity Assessment at 72 hours in the Leibniz Research Institute for Environmental Medicine (IUF) Neural Progenitor Cell Proliferation Assay (NPC1) (AID 2284332).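 Note: rising LDH signal means more cytotoxicity.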 In short, it runs like this: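 LDH in supernatant, resazurin→resorufin fluorescence (RFU), 72 h exposure, no re-dosing. Cells: primary hNPC spheres, one per well, EGF+FGF medium, 37C/5% CO2, pH 7.2-7.6. Fit: positive direction vs baseline and dynamic range.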

Experiment [15] can be described thus: CCTE_Mundy_HCI_iCellGluta_NOG_NeuronCount: CCTE's Neurite Outgrowth Assay in iCellGluta cells for Neuron Count, Mundy Lab (AID 2284340).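 Note: cells fixed about 48 h after compound addition.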 An outline of the steps: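 Neuron count read by automated high-content imaging of Hoechst 33342 and betaIII-tubulin/Alexa Fluor-488 labelling in human iPSC glutamatergic neurons. Activity fitted relative to DMSO.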
Experiment [16] is described as follows: CCTE_Mundy_HCI_iCellGluta_NOG_NeuriteCount: CCTE's Neurite Outgrowth Assay in iCellGluta cells for Neurite Count, Mundy Lab (AID 2284342).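 Note: chemical exposure about 48 hours starting 2 hours after plating.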 The procedure:
CCTE_Mundy_HCI_iCellGluta_NOG is a multiplexed, cell-based-readout assay that uses iCell GlutaNeurons from FUJIFILM Cellular Dynamics, Inc. (FCDI), human glutamatergic enriched neurons derived from induced pluripotent stem (iPS) cells, with measurements taken at 50.33 hours after chemical dosing in a microplate: 96-well plate.CCTE_Mundy_HCI_iCellGluta_NOG_NeuriteCount is one of four components of the CCTE_Mundy_HCI_iCellGluta_NOG assay. It measures neurite outgrowth related to number of neurites using High Content Imaging of fluorescently labelled markers.Data from the assay component CCTE_Mundy_HCI_iCellGluta_NOG_NeuriteCount was analyzed at the endpoint CCTE_Mundy_HCI_iCellGluta_NOG_NeuriteCount in the positive analysis fitting direction relative to DMSO as the negative control and baseline of activity. Using a type of morphology reporter, loss-of-signal activity can be used to understand developmental effects.
Exposure starts 2 hours post-plating by adding 10 ul of the working solution to 90 ul of media in the wells for a 1/10 dilution. Forty-eight hours after chemical treatment cells are fixed by direct addition of 100 ul of warm (37C) Dulbecco's phosphate buffered saline (DPBS) fixative solution containing 8% paraformaldehyde, 8% sucrose, and 0.1% of 3 mg/ml Hoechst 33342 into each well. Primary antibodies are prepared by dilution in Immunocytochemical Staining Buffer (ISB), 10X Dulbecco's PBS, 0.1% Saponin, 5% Bovine Serum Albumin, 0.5% NaN3 (Sodium Azide) and betaIII-tubulin (rabbit anti-betaIII-tubulin, 1:800) followed by Alexa Fluor-488 secondary (1:500) to label neuronal cell bodies and neurites. A Cellomics ArrayScan VTi HCS Reader is used for automated image acquisition and analysis of neurite outgrowth.

Values joined by “and” are separate entries in the source; they are usually repeats but may differ in a detail not shown here. Equal values may be shown once. Results filed as inconclusive are left out. Active and inactive are the calls of the source. Rule for the calls, unless noted: active = hit-call score of the fitted dose curve at least 0.9, where 1 is the maximum; inconclusive = response in the unintended direction; inactive = score below 0.9.

On to `Nc1ncn[nH]1`, for which the outcome in experiment [1], in experiment [2], in [3], in experiment [4] and in experiment [5] was inactive.

On to `O=S1(=O)OC(c2cc(Br)c(O)c(Br)c2)(c2cc(Br)c(O)c(Br)c2)c2ccccc21`, for which the AC50 (usually the concentration giving half of the maximal activity seen) in experiment [6] is 117 µM (active); in experiment [9] it was 4.66 µM (active); in [10], 7.4 µM (active). Also, the outcome in experiment [7] and in experiment [8] was inactive.

In the case of `COC(F)(C(F)(F)C(F)(F)F)C(F)(C(F)(F)F)C(F)(F)F` (stereo unspecified), the outcome in [11] and in experiment [12] was inactive.

With `CC(C)[C@@H](Nc1ccc(C(F)(F)F)cc1Cl)C(=O)OC(C#N)c1cccc(Oc2ccccc2)c1` (stereo partly specified), the result in experiment [13] was inactive.

Take `OC(Cc1ccccc1Cl)(Cn1[nH]cnc1=S)C1(Cl)CC1` (stereo unspecified): the compound was classed as inactive in experiment [13], in experiment [14] and in experiment [16]. The AC50 in experiment [15] is 50 µM (active).

Regarding `CCCSP(=S)(OCC)Oc1ccc(SC)cc1` (stereo unspecified), the AC50 in [10] is 1.52 µM (active).

With `CCCCCCCCCCCCOS(=O)(=O)O`, the AC50 in experiment [6] was 62.8 µM (active) and 56.8 µM (active); in [10], 37.2 µM (active) and 56.4 µM (active).

On to `CNC(=O)CSP(=O)(OC)OC`, for which the compound was called inactive in experiment [14].
